Source: PubChem BioAssay
Activity calls are given as the source filed them.

Legend:
[1] = tested on: Human papillomavirus type 1a protein E7 (residues 44-93); test: small molecules binding HPV E7 44-93 – biochemical, small-molecule microarray, residues 44-93, 635 nm fluorescence, primary screen (AID 1108); details: fluorescence 635 nm, higher = more signal;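 further: E7 fragment applied at 1 µg/mL in TBST for 1 h at 4 C; score combines spot fluorescence with its signal to noise ratio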
[2] = hepatitis C replication reporter changes, two-sided – Huh7 cells, luciferase reporter, HCV replication inhibitor project, primary screen (AID 1109); details: Huh7 HCV replicon luciferase reporter, 48 h; higher = more signal;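 further: huh7 hepatoma cells harbouring a luciferase neomycin HCV replicon reporter; luciferase luminescence as measure of HCV replicon replication; test concentration not given here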
[3] = biological target: Left-right determination factor 2 (Homo sapiens) (UniProt O00292); test: small molecules binding LEFTY2 protein – biochemical, small-molecule microarray, 635 nm fluorescence scan, primary screen (AID 1110); details: higher = more signal
Chain of Left-right determination factor 2 (Homo sapiens) (O00292 whole entry, looked up): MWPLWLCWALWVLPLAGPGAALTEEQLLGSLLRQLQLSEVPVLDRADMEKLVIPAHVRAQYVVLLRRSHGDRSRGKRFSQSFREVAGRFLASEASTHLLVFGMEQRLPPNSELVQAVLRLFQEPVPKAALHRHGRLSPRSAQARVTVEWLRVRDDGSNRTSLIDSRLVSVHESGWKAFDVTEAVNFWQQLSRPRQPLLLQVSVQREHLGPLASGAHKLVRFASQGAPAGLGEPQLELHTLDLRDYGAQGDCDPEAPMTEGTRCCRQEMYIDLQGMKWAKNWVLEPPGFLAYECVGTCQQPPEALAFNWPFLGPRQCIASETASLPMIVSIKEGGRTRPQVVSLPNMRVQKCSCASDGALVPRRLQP

[4] = biological target: Calmodulin-1 (Homo sapiens) (UniProt P0DP23); test: small molecules binding calmodulin-1 with EGTA – biochemical, small-molecule microarray, Cy5-labelled CALM1, profiling panel (AID 1111); details: Cy5-CALM1 binding fluorescence, higher = more signal;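 further: labelled calmodulin applied in Tris saline Tween buffer holding calcium plus EGTA and DTT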
[5] = biological target: Calmodulin-1 (Homo sapiens) (UniProt P0DP23); test: small molecules binding Ca-loaded calmodulin-1 – biochemical, small-molecule microarray, Cy5-labelled CALM1, plus calcium, artefact control for SMM control-protein annotation, profiling panel (AID 1112); details: Cy5-CALM1 binding fluorescence, higher = more signal;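 further: score merges spot fluorescence with signal to noise from triplicate slides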
[6] = probe aWnt5a binding to arrayed compounds – biochemical, biotinylated probe, 635/667 nm fluorescence, primary screen (AID 1113); details: small-molecule microarray, higher = more signal;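 further: score merges 667 nm fluorescence intensity with signal-to-noise per printed feature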
[7] = probe aShh binding to arrayed compounds – biochemical, biotinylated probe, 635/667 nm fluorescence, primary screen (AID 1114); details: small-molecule microarray, higher = more signal;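 further: probe is biotin-labelled aShh protein from a stem cell growth factor screen; measures binding of labelled protein to compounds printed on the slide; score merges feature fluorescence at 667 nm with signal-to-noise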
[8] = probe aNog binding to arrayed compounds – biochemical, biotinylated probe, 635/667 nm fluorescence, primary screen (AID 1115); details: small-molecule microarray, higher = more signal;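 further: probe is biotinylated aNog protein used at 0.15 µg/mL for 1 h at 4 C; z-score combines 667 nm fluorescence of each spot with its signal to noise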
[9] = biological target: Torsin-1A-interacting protein 1 (Homo sapiens) (UniProt Q5JTV8); test: compound microarray binding of lysate hLAP1 – cell lysate, small-molecule microarray, COS7 lysate, 635/667 nm fluorescence, primary screen (AID 1116); details: 635 nm fluorescence, higher = more signal
Chain of Torsin-1A-interacting protein 1 (Homo sapiens) (Q5JTV8 whole entry, looked up): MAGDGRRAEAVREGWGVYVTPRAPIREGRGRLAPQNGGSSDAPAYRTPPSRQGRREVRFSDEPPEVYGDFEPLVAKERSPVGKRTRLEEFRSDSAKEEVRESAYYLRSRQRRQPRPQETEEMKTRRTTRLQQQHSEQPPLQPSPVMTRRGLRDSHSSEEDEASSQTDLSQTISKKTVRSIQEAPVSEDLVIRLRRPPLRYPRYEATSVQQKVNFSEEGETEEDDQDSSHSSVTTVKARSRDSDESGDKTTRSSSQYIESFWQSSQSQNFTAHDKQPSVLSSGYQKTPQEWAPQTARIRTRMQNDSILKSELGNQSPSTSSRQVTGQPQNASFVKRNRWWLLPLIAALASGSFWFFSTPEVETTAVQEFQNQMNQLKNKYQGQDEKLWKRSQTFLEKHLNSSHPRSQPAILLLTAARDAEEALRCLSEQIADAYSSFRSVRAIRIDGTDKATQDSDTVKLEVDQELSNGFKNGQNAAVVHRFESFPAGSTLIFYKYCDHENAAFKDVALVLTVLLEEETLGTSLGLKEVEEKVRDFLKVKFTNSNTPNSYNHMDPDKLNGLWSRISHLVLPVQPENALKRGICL

[10] = biological target: Alpha-bungarotoxin (Bungarus multicinctus) (UniProt P60615); test: compounds binding labelled alpha-BTX control protein – biochemical, small-molecule microarray, Alexa647 label, 635/667 nm fluorescence, artefact control for SMM control protein annotation, profiling panel (AID 1117); details: alpha-BTX-A647 binding fluorescence, higher = more signal
Chain of Alpha-bungarotoxin (Bungarus multicinctus) (P60615 whole entry, looked up): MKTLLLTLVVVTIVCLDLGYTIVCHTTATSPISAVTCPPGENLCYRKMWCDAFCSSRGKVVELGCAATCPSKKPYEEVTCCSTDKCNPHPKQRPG

[11] = biological target: Albumin (Bos taurus) (UniProt P02769); test: compounds binding labelled BSA control protein – biochemical, small-molecule microarray, Alexa647 label, 635/667 nm fluorescence, artefact control for SMM control protein annotation, profiling panel (AID 1118); details: BSA-A647 binding, fluorescence 635 nm, higher = more signal;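 further: score merges 667 nm emission intensity and signal-to-noise per printed compound spot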
Chain of Albumin (Bos taurus) (P02769 whole entry, looked up): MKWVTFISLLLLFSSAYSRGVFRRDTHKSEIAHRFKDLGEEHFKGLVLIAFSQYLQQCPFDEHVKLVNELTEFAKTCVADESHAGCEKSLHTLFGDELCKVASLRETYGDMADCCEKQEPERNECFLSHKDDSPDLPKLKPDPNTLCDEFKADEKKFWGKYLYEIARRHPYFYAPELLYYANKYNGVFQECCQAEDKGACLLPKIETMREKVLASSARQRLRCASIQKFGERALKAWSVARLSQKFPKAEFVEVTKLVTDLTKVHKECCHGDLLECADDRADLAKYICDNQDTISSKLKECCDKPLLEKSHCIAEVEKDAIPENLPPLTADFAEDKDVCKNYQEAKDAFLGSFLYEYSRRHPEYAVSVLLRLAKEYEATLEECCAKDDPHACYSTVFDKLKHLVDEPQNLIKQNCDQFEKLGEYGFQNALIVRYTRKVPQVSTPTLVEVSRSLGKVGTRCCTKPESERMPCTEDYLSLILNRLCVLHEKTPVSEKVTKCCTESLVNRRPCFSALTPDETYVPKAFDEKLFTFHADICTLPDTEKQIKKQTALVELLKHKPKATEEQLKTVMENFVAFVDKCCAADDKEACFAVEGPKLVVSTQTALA

[12] = probe aXIP binding to arrayed compounds – biochemical, NeuroSMM set, 635/667 nm fluorescence, primary screen (AID 1119); details: small-molecule microarray, higher = more signal, called active from +8 up or from −8 down;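 further: probe is the protein aXip251-270 applied at 1 µg/mL to compound-printed slides; binding of probe to printed compounds measured as 667 nm fluorescence plus signal to noise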
[13] = probe aNOTCH3 binding on compound microarray – biochemical, small-molecule microarray, 635/667 nm fluorescence, primary screen (AID 1120); details: higher = more signal;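 further: probe is a biotin-tagged antibody raised against NOTCH3 rather than NOTCH3 protein; score merges spot fluorescence near 667 nm with spot signal to noise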
[14] = probe aNOTCH2 binding on compound microarray – biochemical, small-molecule microarray, 635/667 nm fluorescence, primary screen (AID 1121); details: higher = more signal;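 further: score merges feature fluorescence read at 667 nm with its signal to noise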
[15] = biological target: Carbonic anhydrase 2 (Homo sapiens) (UniProt P00918); test: compounds binding carbonic anhydrase 2 – biochemical, small-molecule microarray, Alexa647-labelled CAII, profiling panel (AID 1122); details: CAII-A647 binding fluorescence, higher = more signal
[16] = COS7 lysate on small-molecule microarray, probe aHis, 635 nm (AID 1123); details: COS7 cell lysate, fluorescence, higher = more signal;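 further: z-score combines 667nm fluorescence intensity with signal-to-noise per printed compound spot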
[17] = probe aLAP1 signal on lysate-treated microarray – cell lysate, small-molecule microarray, COS7 lysate, primary screen (AID 1124); details: probe aLAP1, fluorescence, higher = more signal;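 further: lysate comes from COS7 cells expressing LAP1 and is applied at 0.3 µg/mL; score merges spot fluorescence near 667 nm with signal-to-noise over triplicate slides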
[18] = tested on: Sam68 (KHDRBS1); test: compounds binding KHDRBS1 protein – biochemical, small-molecule microarray, 635 nm fluorescence, primary screen (AID 1125); details: higher = more signal;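 further: score merges 667 nm channel intensity with signal to noise over triplicate slides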
[19] = tested on: Chordin-like protein 2 (CHRDL2); test: compounds binding chordin-like 2 – biochemical, small-molecule microarray, 635 nm fluorescence, primary screen (AID 1126); details: fluorescence 635 nm, higher = more signal;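 further: printed compound slides probed with Chrdl2 protein at 4 µg/mL for 1 h at 4 C; score merges 667 nm emission intensity with signal to noise over three replicate slides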
[20] = biological target: Concanavalin-A (Canavalia ensiformis) (UniProt P02866); test: compounds binding concanavalin A lectin – biochemical, small-molecule microarray, Alexa647 label, 635 nm, artefact control for SMM control protein annotation, primary screen (AID 1127); details: ConA-A647 binding fluorescence, higher = more signal;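 further: z combines 667 nm emission intensity with signal-to-noise across three replicate slides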
Chain of Concanavalin-A (Canavalia ensiformis) (P02866 whole entry, looked up): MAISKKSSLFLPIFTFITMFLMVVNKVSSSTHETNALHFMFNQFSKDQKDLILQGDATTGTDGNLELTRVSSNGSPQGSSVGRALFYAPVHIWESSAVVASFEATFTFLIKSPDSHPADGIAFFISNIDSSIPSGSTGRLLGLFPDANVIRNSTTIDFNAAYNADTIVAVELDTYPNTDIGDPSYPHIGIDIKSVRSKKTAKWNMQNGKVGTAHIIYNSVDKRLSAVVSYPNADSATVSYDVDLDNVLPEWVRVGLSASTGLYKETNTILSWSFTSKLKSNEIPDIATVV

SMILES | composite z-score [1] | z-score [2] | composite z-score [3] | composite z-score [4] | composite z-score [5] | composite z-score [6] | composite z-score [7] | composite z-score [8] | composite z-score [9] | composite z-score [10] | composite z-score [11] | composite Z-score [12] | composite z-score [13] | composite z-score [14] | composite z-score [15] | composite z-score [16] | composite z-score [17] | composite z-score [18] | composite z-score [19] | composite z-score [20]
COc1ccc([Si](C)(C)[C@H]2[C@H](CCO)O[C@@]3(C(=O)N(Cc4ccccc4)c4ccc(N5CCOC5=O)cc43)[C@@H]2C)cc1 | 0.27 | -4.13 | 0.28 | 0.284 | 0.299 | -0.0239 | 0.0062 | 0.325 | 0.673 | 0.0997 | 0.711 | -0.326 (inactive) | 0.0311 | -0.149 | 0.299 | 0.644 | -0.174 | 0.832 | 0.524 | 1.15
COc1cc(NN2C(C(O)C3CCCCC3)C=CC3C(=O)N(C)C(=O)C32)cc(OC)c1OC (stereo not given) | 1.44 | -0.611 | 0.0347 | 2.01 | 0.964 | 0.265 | 0.417 | 1.32 | 1.32 | 1.72 | 1.04 | 1.37 (inactive) | 0.678 | 0.22 | 0.424 | 2.78 | 0.339 | 1.32 | -0.531 | 1.15
CCOC(=O)C1=C[C@@H](C(C)(C)C)N(S(=O)(=O)c2ccc(C)cc2)[C@H]1c1cccc(Cl)c1 | 0.941 | -2.85 | 0.553 | 1.09 | 0.321 | 0.137 | 0.186 | -0.136 | 0.715 | 1.27 | 0.91 | -0.244 (inactive) | 0.0311 | -0.037 | 0.232 | 1.15 | 0.596 | 1.3 | 0.0761 | 1.11
COc1cc(NN2C(C(O)C3CCCCC3)C=CC3C(=O)N(c4ccccc4)C(=O)C32)cc(OC)c1OC (stereo not given) | 1.05 | -1.1 | -0.79 | 2.13 | 1.23 | 0.141 | -0.11 | 0.658 | 1.5 | 1.98 | 1.07 | 1.13 (inactive) | 0.0205 | 0.0888 | 0.712 | 2.65 | 0.605 | 1.3 | -1.5 | 1.11
Cc1c(NC(=O)/C(C#N)=C/c2ccccc2Cl)c(=O)n(-c2ccccc2)n1C | -0.11 | 0.614 | 0.453 | 1.01 | -0.154 | -0.0377 | -0.588 | -0.226 | 0.858 | 0.42 | 0.942 | -0.683 (inactive) | -0.0048 | -0.011 | 0.704 | 1.08 | 0.237 | 0.247 | 0.107 | 0.996
O=C1C[C@@](C(=O)NCc2ccccc2)(c2ccc([N+](=O)[O-])cc2)[C@@H](c2ccc(CO)cc2I)N1CC12CC3CC(CC(C3)C1)C2 | 1.39 | -3.32 | 0.591 | 0.387 | 0.0818 | -0.0529 | -0.152 | -0.131 | 0.903 | 1.02 | 0.59 | -0.0102 (inactive) | -0.223 | -0.14 | 0.721 | 2.25 | 0.0884 | 1.21 | 0.542 | 0.999
CN1C(=O)C2C(C1=O)C1C=C(CCCO)C2C(C2CC2)N1Cc1cc2c(cc1Br)OCO2 (stereo not given) | 0.295 | -0.734 | 0.285 | 0.508 | 0.724 | -0.0462 | 0.0893 | 1.21 | 1.33 | 1.58 | 0.984 | 1.32 (inactive) | 0.201 | -0.0097 | 0.756 | 2.63 | 1.25 | 1.18 | 0.0995 | 0.738
CCN(CC)c1ccc(N2CC=CC34O[C@@H]5/C=C\CCC(C)OC(=O)C5[C@H]3C(=O)N(C(C)CO)[C@@H]4C2=O)cc1 (stereo not given in full) | -0.344 | 0.0645 | -0.292 | -0.847 | -1.66 | -0.0346 | -0.0709 | -0.318 | 0.187 | -1.04 | -0.739 | 0.451 (inactive) | -0.24 | -0.148 | 0.42 | -0.175 | -0.165 | -0.0199 | 0.142 | -1.09
CCN(CC)c1ccc(N2CC=CC34O[C@@H]5C=CCCOC(=O)C5[C@H]3C(=O)N(CCO)[C@@H]4C2=O)cc1 (stereo not given in full) | -0.595 | -0.362 | -1.37 | -0.547 | -0.183 | -0.214 | -0.26 | 2.13 | -1.01 | 0.253 | 0.0715 | -0.296 (inactive) | -0.341 | -0.158 | 0.898 | -0.724 | 0.624 | -0.661 | -0.414 | -2.06
CC(=O)NCCCC[C@@H]1NC(=O)[C@H]2C[C@@H](C(=O)NCCCCCNC(=O)CS)[C@@H](c3cccc(OCCO)c3)N2C1=O | 0.0676 | 0.217 | 0.0794 | 0.232 | 0.202 | -0.157 | -0.147 | -0.158 | 0.868 | 0.389 | 0.419 | 1.98 (inactive) | -0.27 | -0.173 | 0.364 | 2.34 | -0.178 | 0.742 | 0.715 | 0.493
CC1(C)C(=O)C(c2ccccc2)=C2CN3C(=O)N(CCc4ccccc4)C(=O)C3(Cc3ccc(F)cc3)C=C21 (stereo not given) | 0.754 | -1.47 | -1.24 | 1.11 | 0.725 | 0.317 | 0.717 | 1.8 | 0.551 | 0.273 | 0.471 | 0.0294 (inactive) | 0.781 | 0.246 | 0.0225 | 1.39 | 0.155 | 0.222 | -1.21 | 0.477
COCCOC(=O)N1C(=O)[C@@]2(c3ccccc31)[C@H](c1ccccc1OCCO)N1[C@H](c3ccccc3)[C@H](c3ccccc3)OC(=O)[C@H]1[C@@H]2C(=O)N1CCCCCCC1 | 1.53 | -3.17 | 1.73 | 2.8 | 1.47 | 1.5 | 3.37 | 3.61 | 5.43 | 3.1 | -0.0233 | 7.47 (inactive) | 2.15 | 1.16 | 0.935 | 4.27 | 1.96 | 1.29 | 1.47 | 0.883
